# KLK7 zymogen act: activates the human kallikrein-7 zymogen. 370,000 compounds, 0.9% hits. activation, % at 7 µM. purified proKLK7, EDANS-DABCYL substrate fluorescence; 100% is mature enzyme control, 0% vehicle;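 active means activation above the mean of all tested compounds plus 3 SD, computed per campaign excluding outliers beyond control limits, cut at about 13% in these data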
# PLC-beta3 inh: PLC-beta3 (human) inhibition, primary screen. Q01970. Purified PLC-beta3, fluorogenic substrate, fluorescence. inhibition, % at 12.2 µM. 370,000 compounds, 0.18% hits. AID 720704; in the data active means inhibition above about 11%;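 further: 0% = median of compound wells on plate and 100% = full blocker control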
# ADAM17 inh: ADAM17 inhibition, QFRET primary screen; recombinant ADAM17, EDANS/DABCYL FRET peptide cleavage; inhibition, % at 6.95 µM; 370,000 compounds, 0.83% hits;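 active means inhibition above the mean of compounds lying between control limits plus 3 SD, set per campaign, cut at about 8.5% in these data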;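 further: 0% = DMSO-only wells as the low control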
# HGIII-sPLA2 inh: Inhibits HGIII-sPLA2 liposome hydrolysis, primary screen. Q9NZ20. QFRET BODIPY PC-A2 liposome hydrolysis, fluorescence. inhibition, % at 12.2 µM. 370,000 compounds, 0.56% hits. AID 743126;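 active means inhibition above mean plus 3 SD of compounds lying within the high and low control bounds, cut at about 19% in these data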;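 further: 0% = median of test compound wells and 100% = no enzyme DMSO wells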
# Target sequence (Q9NZ20 whole entry, looked up): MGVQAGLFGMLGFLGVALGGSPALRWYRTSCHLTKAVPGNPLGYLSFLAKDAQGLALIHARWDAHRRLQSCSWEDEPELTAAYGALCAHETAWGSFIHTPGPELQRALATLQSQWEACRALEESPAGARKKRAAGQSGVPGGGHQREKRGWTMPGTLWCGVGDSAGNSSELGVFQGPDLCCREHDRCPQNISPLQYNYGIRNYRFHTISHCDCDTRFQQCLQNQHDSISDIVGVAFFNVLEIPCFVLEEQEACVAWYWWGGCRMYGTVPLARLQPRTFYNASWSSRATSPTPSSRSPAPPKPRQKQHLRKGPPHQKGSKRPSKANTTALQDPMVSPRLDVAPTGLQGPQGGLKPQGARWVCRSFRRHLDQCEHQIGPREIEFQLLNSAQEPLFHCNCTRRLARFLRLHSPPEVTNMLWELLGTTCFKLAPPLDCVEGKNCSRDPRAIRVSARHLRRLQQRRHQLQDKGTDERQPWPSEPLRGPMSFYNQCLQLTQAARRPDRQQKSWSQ
# ADAM10 inh: inhibitors of human ADAM10; inhibition, % at 7 µM; 370,000 compounds, 0.62% hits; recombinant ADAM10, EDANS/DABCYL FRET peptide cleavage, 3 h; AID 720582;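 active means inhibition above a per-campaign cutoff equal to the mean of compounds falling between control-based bounds plus 3 SD, cut at about 20% in these data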;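 further: 0% = DMSO wells while the 100% control is not disclosed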
# PLC-gamma1 inh: inhibitors of human phospholipase C gamma1. P19174. purified PLC-gamma1, fluorogenic substrate, fluorescence. inhibition, % at 12.2 µM. 370,000 compounds, 0.84% hits; in the data active means inhibition above about 9.5%
# ADAM10 ctr: ADAM10 inhibition, counter-screen for ADAM17 exosite hits; 2,900 compounds, 47% hits; recombinant ADAM10, EDANS/DABCYL FRET peptide cleavage, 3 h; shares compounds with ADAM17 inh; inhibition, % at 6.95 µM;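 active means mean inhibition over the triplicate runs exceeds the activity threshold set in the earlier primary screen, cut at about 20% in these data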;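 further: 0% = DMSO wells and 100% = marimastat wells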
# ADAM17 confirm: confirmation of inhibitors of human ADAM17; shares compounds with ADAM17 inh; recombinant ADAM17, EDANS/DABCYL QFRET peptide cleavage; inhibition, % at 6.95 µM; 2,900 compounds, 65% hits; AID 743257;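 active means mean inhibition across replicates above the hit cutoff set in the primary screen, cut at about 8.5% in these data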;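 further: 0% = DMSO wells and 100% = marimastat wells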
# Starred values were filed as active, the others as inactive; i = inactive; nt = not tested or not shown. Rows were chosen to be rich in hits. Some 3.4% of all compounds tested hit in one or more screens of this group.
SMILES,KLK7 zymogen act,PLC-beta3 inh,ADAM17 inh,HGIII-sPLA2 inh,ADAM10 inh,PLC-gamma1 inh,ADAM10 ctr,ADAM17 confirm
CCN1CCN(c2cc(SC(C)C)nc(-c3ccc(OC)cc3)n2)CC1,0,10,13*,-18,14,8,23*,15*
CC(C)CC1NC(=O)c2cc(Cl)ccc2-n2c1nc1cc(F)ccc1c2=O (configuration not stated),1,7,8.7*,-3,3,8,0,-1
Cc1ccc2c(c1)C1CS(=O)(=O)N(CCc3ccccc3)CN1C2 (configuration not stated),0,-12,-5,12,-3,-9,nt,nt
CC(=O)NC12CC3CC(C1)CC(C(=O)Nc1nc4ccc(F)cc4s1)(C3)C2,-1,-9,8.6*,-9,-4,-1,-2,2
Nc1[nH]c(C(=O)c2ccc(Br)cc2)c(-c2ccc(Cl)cc2[N+](=O)[O-])c1C(=O)NCCc1c[nH]c2ccccc12,0,-10,9.3*,-25,5,-6,15,14*
COc1ccc2cc(C(=O)C3CCCN(Cc4cnc(N5CCOCC5)s4)C3)ccc2c1 (configuration not stated),3,-111,-45,-15,-119,-56,nt,nt
CCCCCCn1c(=O)n2n(c1=O)[C@@H]1CN(S(=O)(=O)c3ccc(C)cc3)C[C@]1(O)[C@@H](OC(=O)NCc1ccc(OC)c(OC)c1)C2,0,2,9.8*,-37,17,3,23*,14*
Cc1ccc2nc3n(c(=O)c2c1)-c1ccc(Cl)cc1C(=O)NC3Cc1ccccc1 (configuration not stated),-1,-8,11*,-10,2,1,-9,-1
O=C(COC(=O)c1cc(-c2ccccc2)nc2ccccc12)NC1CC1,-4,-39,-81,-2,-316,-30,nt,nt
Cc1cc(NC(=O)c2ccc(NS(=O)(=O)c3ccccc3)cc2)no1,0,0,1,-17,2,4,nt,nt
CCn1c(SCC(=O)c2ccc(-c3ccccc3)cc2)nnc1-c1ccc(C(C)(C)C)cc1,0,1,2,9,-8,1,nt,nt
O=C(/C=C/c1ccccc1Cl)Nc1cccc(O)c1,0,-2,9.2*,-22,6,3,2,4
CCOC(=O)C1=CN(Cc2cccc(F)c2)S(=O)(=O)NC1c1ccc2ccccc2c1 (configuration not stated),0,2,9.8*,-39,20,2,15,11*
COC(=O)Cc1c(C)c2ccc(OCC(C)=O)c(C)c2oc1=O,0,-69,-169,-5,i,-62,nt,nt
CCCC(=O)N(c1ccc(OC)cc1)C1C=CS(=O)(=O)C1 (configuration not stated),-1,4,-4,4,3,0,nt,nt
O=C(CSc1nc(Nc2ccccc2)nc(N2CCOCC2)n1)Nc1cccc([N+](=O)[O-])c1,0,-1,10*,-26,15,-2,38*,22*
Oc1c(C(c2ccccn2)N2CCC(Cc3ccccc3)CC2)cc(Cl)c2cccnc12 (configuration not stated),0,-29,32*,8,12,-19,23*,39*
COc1ccc(CCN(Cc2ccccn2)C(=S)Nc2ccccc2Cl)cc1OC,0,0,8.7*,8,8,3,10,8
CCC[C@H]1[C@@H](NC(=O)c2cccnc2)CC[C@@]23CCCN2C(=O)CCC[C@@H]13,nt,-3,-6,7,-7,3,nt,nt
Cc1ccc(C2(CCNS(=O)(=O)c3ccc(C)cc3)CCOC(C(C)C)C2)cc1 (configuration not stated),0,-5,10*,-6,17,7,29*,16*
COc1ccc(-c2cc(C3CCN(c4ccc(C(C)=O)cc4[N+](=O)[O-])CC3)[nH]n2)cc1,1,3,13*,-53,33*,6,32*,19*
CCCc1cc(NCCCN2CCOCC2)n2c(nc3ccccc32)c1C#N,-11,i,-406,0,i,-454,nt,nt
